Assay results reported in PubChem BioAssay AID485344 (National Center for Advancing Translational Sciences (NCATS), 2010).
The campaign covered roughly 340,000 compounds. About 6,900 (2%) were called active. No stated cut-off is given here; in the data, active means inhibition above about 30%; inactive means below that, where a call was filed. Many of the other results were omitted from the sample, so actives are more common in it than they were.

Each compound was assayed against D(2) dopamine receptor (Homo sapiens) (UniProt P14416) (assay: HTS Assay for Allosteric Antagonists of the Human D2 Dopamine Receptor: Primary Screen for Antagonists). Conditions: HEK293 TREx D2 cells, calcium flux, dopamine EC80; at 10 µM; stronger effect = higher value.
How it was run: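 Tetracycline-induced HEK293 TREx cells expressing D2 receptor forced-coupled to calcium signalling, loaded with no-wash calcium dye. Compounds added and calcium flux read 180 s, then dopamine added at EC80 and read a further 180 s.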
Further: 0% is about no effect.

Sequence of D(2) dopamine receptor (Homo sapiens) (P14416 whole entry, looked up): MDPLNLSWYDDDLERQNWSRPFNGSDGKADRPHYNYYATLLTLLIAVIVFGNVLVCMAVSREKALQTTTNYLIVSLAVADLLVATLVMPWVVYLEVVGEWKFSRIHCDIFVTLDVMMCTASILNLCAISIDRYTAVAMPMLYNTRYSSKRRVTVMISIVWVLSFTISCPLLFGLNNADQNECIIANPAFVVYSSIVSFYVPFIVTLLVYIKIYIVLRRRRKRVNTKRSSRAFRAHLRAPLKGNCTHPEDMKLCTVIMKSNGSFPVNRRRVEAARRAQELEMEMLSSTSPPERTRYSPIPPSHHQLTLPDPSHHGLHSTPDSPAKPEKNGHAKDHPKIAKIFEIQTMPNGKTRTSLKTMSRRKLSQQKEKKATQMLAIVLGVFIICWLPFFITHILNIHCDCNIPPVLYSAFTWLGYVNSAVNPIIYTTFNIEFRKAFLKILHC

For Cc1cc(C(=O)CCC(=O)NNC(=O)c2ccccc2O)c(C)s1, which inhibition is on record?
The inhibition was 19.4% (inactive).

Which inhibition does the source give for COc1cc(C(C)=O)ccc1OC(C)C(=O)Nc1ccc(S(=O)(=O)N2CCCC2)cc1 (configuration not stated) here?
Its inhibition is -10.1% (inactive).

With Cc1ccc(OCCC(=O)Nc2ccc(S(=O)(=O)Nc3nccs3)cc2)cc1 as the compound, how does the inhibition read?
Its inhibition is 23.7% (inactive).

How did the inhibition turn out when COc1c(O)ccc2c1CN1CCc3cc4c(cc3C1C2)OCO4 (configuration not stated) was run?
Its inhibition is 74.1% (active).

How did the inhibition turn out when CCNS(=O)(=O)c1ccc(NC(=O)Nc2cccc(C(F)(F)F)c2)cc1 was run?
Its inhibition is 38.4% (active).

Cc1ccc(N(CC(O)CN2CCCC2)S(=O)(=O)c2ccccc2)cc1 (configuration not stated) was tested. Which inhibition did it give?
The inhibition was -18.8% (inactive).

COc1ccccc1NC(=O)CSc1nnc(C)n1CC1CCCO1 (configuration not stated) was tested. Which inhibition did it give?
Its inhibition is -14.5% (inactive).

COc1cc(OC)c(N2CC(C(=O)Nc3cc(Cl)ccc3N3CCOCC3)CC2=O)cc1Cl (configuration not stated) was tested. Which inhibition did it give?
The inhibition was -13.1% (inactive).

With Cc1n[nH]c(=O)c2c(NC(=O)CSc3ccccc3F)oc(C)c12 as the compound, how does the inhibition read?
The inhibition was 0.909% (inactive).

For CCCc1ccc(C(=O)COC(=O)CN2C(=O)NC3(CCCCC3C)C2=O)cc1 (configuration not stated), which inhibition is on record?
The inhibition was -19.2% (inactive).

COc1cc(NC(=O)NCC2CCN(Cc3ccc(C)cc3)CC2)cc(OC)c1OC was tested. Which inhibition did it give?
The inhibition was 33.3% (active).

For COc1ccccc1C(CNC(=O)c1ccc(C)c(S(=O)(=O)N2CCCCC2)c1)N(C)C (configuration not stated), which inhibition is on record?
Its inhibition is 8.09% (inactive).

How did the inhibition turn out when OCC1(Cc2ccccc2)CCN(Cc2cc3ccccc3o2)CC1 was run?
Its inhibition is 94.6% (active).

For O=C(O[C@H]1[C@H](Cc2ccccc2)NS(=O)(=O)[C@H]2C[C@@H]3C=C[C@]12O3)c1ccc([N+](=O)[O-])cc1, which inhibition is on record?
Its inhibition is 19.3% (inactive).

O=C(COC(=O)c1cc(S(=O)(=O)N2CCOCC2)ccc1Cl)NCCc1ccccc1 was tested. Which inhibition did it give?
The inhibition was -3.61% (inactive).

How did the inhibition turn out when Cc1[nH]c2ccccc2c1/C=N/NC(=O)CNC(=O)c1ccc2c(c1)OCO2 was run?
The inhibition was -12.8% (inactive).

With O=C(CNc1ccccc1N1CCCC1=O)Nc1cc(Cl)ccc1-n1cncn1 as the compound, how does the inhibition read?
The inhibition was 8.23% (inactive).

For CCN(CC)C(=O)CN(c1cccc([N+](=O)[O-])c1)S(=O)(=O)c1ccccc1, which inhibition is on record?
Its inhibition is -8.71% (inactive).

How did the inhibition turn out when OCCC1CN(Cc2ccc(Oc3ncccn3)cc2)CCN1CCc1ccccc1 (configuration not stated) was run?
The inhibition was -20.6% (inactive).

How did the inhibition turn out when O=S(=O)(c1ccc(Br)cc1)c1nc(-c2ccccc2)oc1NCc1cccnc1 was run?
The inhibition was 9.02% (inactive).

Which inhibition does the source give for COc1ccc(Cc2nnc(NC(=O)c3ccc(OC)cc3OC)s2)cc1 here?
The inhibition was 2.14% (inactive).

C[C@@H]1NC(=O)[C@@]2(C)[C@@H](c3ccccc3)[C@H]3COc4ccccc4[C@@H]3N2C1=O was tested. Which inhibition did it give?
Its inhibition is -7.78% (inactive).

With CCCC(C)NC(=O)C1CCN(C(=O)C2CC(=O)N(c3ccc(C)cc3)C2)CC1 (configuration not stated) as the compound, how does the inhibition read?
The inhibition was 33% (active).

For CC(=O)N1C(=O)C2(Nc3ccccc3N2)c2ccccc21, which inhibition is on record?
The inhibition was 34.2% (active).

For O=C(COC(=O)c1ccccc1SCC(=O)NC1CCCCC1)NC1CCCCC1, which inhibition is on record?
The inhibition was -0.864% (inactive).

Which inhibition does the source give for COc1ccc(CNC(=O)COc2ccccc2C(=O)c2cnn(-c3ccccc3)c2)cc1OC here?
The inhibition was 7.52% (inactive).

Cc1cc(C(=O)N/N=C/c2ccccc2[N+](=O)[O-])c(C)o1 was tested. Which inhibition did it give?
The inhibition was 2.69% (inactive).

Cc1ccc(CN2CC(C(=O)N3CCN(S(=O)(=O)c4ccccc4)CC3)CC2=O)cc1 (configuration not stated) was tested. Which inhibition did it give?
Its inhibition is -4.27% (inactive).

With O=C(COC(=O)CCCSc1nc2ccccc2[nH]1)Nc1ccc(Oc2ccccc2)cc1 as the compound, how does the inhibition read?
The inhibition was 38.2% (active).

Which inhibition does the source give for CN(c1ccccc1)S(=O)(=O)c1cccc(NC(=O)Cc2ccc(Cl)cc2)c1 here?
The inhibition was -11.8% (inactive).

How did the inhibition turn out when Cc1ccc(NC(=O)CCCNC(=O)c2ccc(Cl)cc2)cc1S(=O)(=O)N1CCCCC1 was run?
Its inhibition is 2.49% (inactive).

Which inhibition does the source give for O=C(Nc1ccc(-n2cccn2)cc1)C1CCN(Cc2ccsc2)CC1 here?
Its inhibition is 0.479% (inactive).

How did the inhibition turn out when COc1cccc(-c2nn(C)c3sc(C(=O)N4CCN(c5ccccc5)CC4)cc23)c1 was run?
Its inhibition is -14.9% (inactive).

For CC(=O)c1cc(C#N)c(SCC(=O)C(C)(C)C)nc1C, which inhibition is on record?
The inhibition was -15% (inactive).

For COc1cc(C#Cc2ccc3cc(CCCO)oc(=O)c3c2)cc(OC)c1, which inhibition is on record?
Its inhibition is 7.69% (inactive).

With COc1ccccc1OC(C)C(=O)Nc1ccc(S(=O)(=O)Nc2nccs2)cc1 (configuration not stated) as the compound, how does the inhibition read?
Its inhibition is -2.37% (inactive).

How did the inhibition turn out when CCN(C(=O)COC(=O)c1c(NC(C)=O)sc(C)c1C)C1CCS(=O)(=O)C1 (configuration not stated) was run?
Its inhibition is 9.33% (inactive).

How did the inhibition turn out when O=C(Cn1[nH]c(=O)c2ccccc2c1=O)Nc1cccc(-c2nnc3n2CCCCC3)c1 was run?
The inhibition was -20.7% (inactive).

How did the inhibition turn out when CN(C)CCN(C(=O)CN1C(=O)c2ccccc2C1=O)c1nc2cc3c(cc2s1)OCCO3 was run?
Its inhibition is 12.4% (inactive).

With CC(C)=CCC/C(C)=C/C(=O)O as the compound, how does the inhibition read?
The inhibition was 55.4% (active).

Cc1ccc(C)c(OCC(=O)NNC(=O)C2CCC2)c1 was tested. Which inhibition did it give?
The inhibition was -10.9% (inactive).

For C=CCC(NC(=O)Cc1ccccc1)C(=O)NCCC (configuration not stated), which inhibition is on record?
Its inhibition is 1.08% (inactive).

Cc1ccc(S(=O)(=O)N2CCCCC2)cc1C(=O)N(C)CC(=O)Nc1cccc(F)c1 was tested. Which inhibition did it give?
The inhibition was 31.6% (active).

Which inhibition does the source give for O=C1c2ccccc2C(=O)N1CCC#Cc1ccc2cc(C3(O)CCCCC3)oc(=O)c2c1 here?
Its inhibition is -4.36% (inactive).

Which inhibition does the source give for C=CCN1C(=O)c2ccc(C(=O)N3CCC(C(=O)OCC)CC3)cc2C1=O here?
Its inhibition is 2.03% (inactive).

For CCN(CC(=O)Nc1c(F)cccc1F)C(=O)C1CCC1, which inhibition is on record?
The inhibition was -5.66% (inactive).

For CC(=O)Nc1ccc(S(=O)(=O)Oc2ccc(/C=N/N=C3/NC(=O)C(CC(=O)O)S3)cc2)cc1 (configuration not stated), which inhibition is on record?
Its inhibition is 35.4% (active).

CC1(C)CC(=O)C=C(c2ccc3ncccc3c2)C1 was tested. Which inhibition did it give?
Its inhibition is -2.57% (inactive).

With C/C(=N/Nc1nc(-c2ccccc2)c(CC(=O)O)s1)c1ccccc1 as the compound, how does the inhibition read?
The inhibition was -8.33% (inactive).

COc1cc(-c2nnn(CC(=O)NCc3ccccc3)n2)cc(OC)c1OC was tested. Which inhibition did it give?
Its inhibition is -2.02% (inactive).

Which inhibition does the source give for Cc1cc(C)cc(OCC(=O)Nc2ccc(N3CCOCC3)cc2N2CCOCC2)c1 here?
The inhibition was -19.7% (inactive).

For O=C(CNS(=O)(=O)c1ccc2ccccc2c1)Nc1ccc(F)c(F)c1F, which inhibition is on record?
Its inhibition is 6.19% (inactive).

How did the inhibition turn out when CC(C)NC(=O)NC(=O)CSc1nnc(-c2ccccc2F)n1N was run?
The inhibition was 26% (inactive).

Which inhibition does the source give for Cc1ccc(OCC(=O)N2CCN(S(=O)(=O)c3ccc(Cl)s3)CC2)cc1C here?
Its inhibition is -12% (inactive).

How did the inhibition turn out when CN(CCC(=O)Nc1cc(S(=O)(=O)N(C)C)ccc1Cl)CC(=O)Nc1ccc(F)cc1 was run?
Its inhibition is 50.6% (active).

For Cc1ccc(OCC(O)CN2CCN(CC(O)COc3ccc(C)cc3Cl)CC2)c(Cl)c1 (configuration not stated), which inhibition is on record?
The inhibition was 78.4% (active).

Which inhibition does the source give for O=C(CCc1ccc(S(=O)(=O)N2CCOCC2)cc1)Nc1ccc2ccccc2c1 here?
The inhibition was -58.3% (inactive).
